NS1 inh: qHTS Assay for Inhibitors of Influenza NS1 Protein Function | Potency, µM (doses to about 46.1 µM), for the others: at the top dose activity, positive = more growth | 270,000 compounds, 0.4% hits | AID 2326, 2010; calls by dose curve; further: potency means the concentration at half of the fitted maximal effect; actives are rising curves; nearly all actives have a fitted effect of over 50% in size
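Compounds were scored for reversing the slow growth caused by influenza A NS1 in S. cerevisiae, measured by optical density at 600 nm. Assay medium contained 2% galactose at pH 6.0; NS1-free yeast of the same strain were the positive control.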
Pf growth 48h: Primary qHTS for delayed death inhibitors of the malarial parasite plastid, 48 hour incubation | Potency, µM (doses to about 28.7 µM), for inactives: at the highest dose activity change, negative = inhibition, usual class: inhibitors | 310,000 compounds, 5.9% hits | P. falciparum luciferase growth in erythrocytes, 48 h; further: potency means the concentration at half of the fitted maximal effect; on the % scale 0 is the no-effect control and ±100 the full control effect
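In quantitative HTS format, infected erythrocytes bearing luciferase-reporter parasites were treated for a single generation at 37 C. Luminescence after adding detection reagent served as the growth measure.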
Shiga inhibitor: A qHTS for Small Molecule Inhibitors of Shiga Toxin; Vero cells, Shiga toxin protein synthesis inhibition reporter; inhibition, % at 38.7 µM; 290,000 compounds, 9.2% hits; AID 2315, 2010; in the data active means inhibition mostly above about 28%, no sharp cut-off; inactive means mostly below about 43%; further: 0% is about no effect
Pf growth 96h: Primary qHTS for delayed death inhibitors of the malarial parasite plastid, 96 hour incubation; P. falciparum luciferase reporter growth, 96 h; Potency, µM (top dose mostly 28.7 µM), for inactives: top-dose activity change, negative = inhibition, most hits filed as inhibitors; 320,000 compounds, 6.9% hits; AID 504834, 2011; further: potency means the concentration at half of the fitted maximal effect; on the % scale 0 is the no-effect control and ±100 the full control effect
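P. falciparum expressing integrated firefly luciferase grown in erythrocytes (2% hematocrit, 0.05% parasitemia final) with compounds for 96 hours at 37 C, 5% CO2. Growth inhibition read as loss of luminescence after adding luciferase detection reagent.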
Cycloheximide cs: Cycloheximide Counterscreen for Small Molecule Inhibitors of Shiga Toxin; cell reporter, cycloheximide protein synthesis inhibition counterscreen; max response, %; 300,000 compounds, 12% hits; in the data active means max response mostly above about 13%, no sharp cut-off; inactive means mostly below about 14%; further: read at 38.3 µM for the half of the compounds with a filed dose; 0% is about no effect
The depositor's hits bear a star; i = inactive; ? = inconclusive; · = no result shown; [ ] = dose if it differs, or a comment. Sampled rows, rich in hits. Any-hit rate of the full collection: about 21%. Unless noted, the call rests on the fitted dose curve; in most records, active means well fitted inhibition curve with a large enough effect; inconclusive means small, poorly fitted or top-dose-only effect, or another doubt; inactive means no such curve, though single readings can be large or run the other way.

SMILES | NS1 inh | Pf growth 48h | Shiga inhibitor | Pf growth 96h | Cycloheximide cs
Cc1cccc(OCCNc2cc(N3CCN(CCO)CC3)ccc2[N+](=O)[O-])c1 | -5% | ? | -2 | 136% | -1
C=CCc1cccc2cc(C(=O)N3CCN(c4ccccn4)CC3)c(=O)oc12 | · | 33% | -21 | 131% | -1
Cc1ccc(N/N=C/c2ccncc2)cc1 | -57% | ? | 87* | ? | 42*
CN(Cc1ccccn1)Cc1cn(Cc2ccccc2)nc1-c1ccc2c(c1)OCO2 | 5% | ? | 17 | ? | 6
CC(C)(C)c1ccc(S(=O)(=O)Nc2cccc(C3OCCCO3)c2)cc1 | ? | 4% | 10 | 39% | -1
Cc1cc(C)nc(SCC(=O)NNC(=O)c2cccs2)n1 | · | 16%[5.75 µM] | -9 | 0% | -3
CN(C(=O)c1ccccc1)C1(C)CCS(=O)(=O)C1 (centres undefined) | -2% | -5% | 30 | ? | -2
COc1ccc(N/C(C)=C2/C(=O)C(=O)N(CCO)C2c2ccc([N+](=O)[O-])cc2)cc1 (centres undefined) | -10% | -4% | 5 | ? | 6
CCC(C)(C)c1ccc(OCCCC[n+]2cccc(C)c2C)c(C(C)(C)CC)c1 | -61% | 0.83µM* | -24 | 0.37µM* | -2
CCOc1ccc(NC(=O)C2=C(C)C(=O)OC23CCC(C)CC3)cc1 (centres undefined) | -4% | · | 2 | -27% | -5
Cc1ccc(N(C)S(=O)(=O)c2csc(C(N)=O)c2)cc1C | -3% | · | -5 | ? | -1
O=C(O)c1ccc2cccc(O)c2n1 | 5% | 0% | -3 | 0% | 1
O=C(c1ccccc1)N1CCN(c2ccc(Cl)cc2)CC1 | -106% | ? | 19 | 15µM* | 12
CC(C)c1ccc(OCc2nc(-c3ccccn3)no2)c(Br)c1 | -141% | 164% | 67* | 49% | 46*
N#Cc1ccc(C2=NC(C(F)(F)F)(C(F)(F)F)c3c(n(Cc4ccco4)c(=O)[nH]c3=O)N2)cc1 | -1% | ? | -13 | ? | -1
O=C(NC1CCCCCCC1)c1ccccc1O | -165% | 12µM* | 75* | ? | 31*
CC(C)(C)C1CCC(C(=O)OCC(=O)N2CCOCC2)CC1 (centres undefined) | -9% | -3% | 17 | -4% | 15
COc1ccc(-c2cc(C(=O)N3CCCC(C(F)(F)F)C3)c3ccccc3n2)cc1 (centres undefined) | · | ? | · | -107% | ·
CC(C)(C)NC(=O)Cn1c(=O)c(=O)n(Cc2ccccc2)c2ccc(Cl)cc21 | 2% | 2% | 14 | 8% | -2
NC(=O)COC(=O)CNC(=O)c1sc2ccccc2c1Cl | · | i | 13 | 1% | 11
c1ccc2c(c1)[nH]c1nc3nncn3nc12 | 0% | · | -15 | 43% | -3
CNC(=O)c1csc(-c2cccs2)n1 | · | i | 64 | 94% | 21
Cc1ccc(NS(=O)(=O)c2ccc(NC(=O)N3CCCCC3)cc2)cc1 | 8% | ? | 25 | 1.5µM* | 5
CCOc1ccccc1N1CCN(CC(=O)Nc2nc(C)c(C(=O)N(C)C)s2)CC1 | 5% | -5% | -7 | -6% | -3
Cc1cc(Br)c(NC(=O)CN(C)CCOc2ccccc2)c(Br)c1 | -5% | 36% | 24 | -14% | 11*
SMILES | NS1 inh | Pf growth 48h | Shiga inhibitor | Pf growth 96h | Cycloheximide cs
CNC(=O)c1nc(C)n(-c2cc(Cl)cc(Cl)c2)n1 | -4% | 10% | -9 | 38% | 4
Brc1ccc2oc(-c3ccn[nH]3)cc2c1 | -5% | 335% | 119* | 108% | 70*
O=C1c2ccccc2CN1c1ccccc1 | -7% | 96% | 54* | 4.1µM* | 38*
c1ccc(C2(CNc3ccccn3)CCCC2)cc1 | -12% | · | -12 | -24% | -1
O=C(Nc1ccc(S(=O)(=O)N2CCc3ccccc32)cc1)c1ccc2c(c1)OCO2 | -67% | 4% | 36* | ? | 31*
Cc1ccc(S(=O)(=O)CCC(=O)Nc2nc(-c3cccnc3)cs2)cc1 | -4% | -1% | -4 | 24% | 3
Cc1ccc(N(C(=O)Cc2c[nH]c3ccccc23)C(C(=O)NC2CCCCC2)c2ccco2)cc1 (centres undefined) | 5% | 10µM* | 11 | ? | -2
CCCCOc1ncnc2c1[nH]c1ccc(F)cc12 | -49% | 23% | 50* | 0% | 34*
CN(C)CCN(C(=O)c1ccc2c(c1)CCCC2)c1nc2c(F)cccc2s1 | -10% | 7% | 62 | -25% | 56*
CCCCNC(=S)NC(=O)c1ccc(Cl)cc1Cl | -65% | 37% | 40 | ? | 32*
CN(CCNC(=O)CN1C(=O)CSc2ccc(S(=O)(=O)N3CCCC3)cc21)Cc1ccccc1 | · | -26% | -7 | -19% | 4
CC(=O)c1ccc(OCC(=O)Nc2ccccc2C(=O)NC2CC2)cc1 | 6% | -1% | -5 | 35% | 2
CC(C)=CC(=O)Nc1nnc(C(C)C)s1 | -11% | 96% | 53 | 22% | 46*
O=C(CSc1ncccc1C(=O)O)Nc1ccc2c(c1)OCCO2 | 11% | 34% | 82* | 55% | 100*
CCOc1ccc(-c2cnc3n2CCC3)cc1 | 6% | · | -6 | 15µM* | 1
NC(=O)c1nsc(C(=O)N(Cc2ccco2)C(C(=O)NC2CCCC2)c2ccc(O)cc2)c1N (centres undefined) | 4% | ? | 3 | -8% | -5
O=C(/C=C/c1cc([N+](=O)[O-])ccc1OC(F)F)Nc1cccc(OC(F)F)c1 | 6% | ? | -8 | 8.3µM* | -3
COc1ccc(C(CC(=O)N2CCN(c3ccccc3)CC2)c2c(OC)cc(OC)c3c(-c4ccccc4)cc(=O)oc23)cc1 (centres undefined) | 3% | ? | -4 | ? | 10
Cc1cc(C(=O)N/N=C/c2ccc(OCc3ccccc3)cc2)c(C)o1 | -7% | ? | 56 | 7% | 22*
O=c1[nH]c(O)c(/C=C2\C=Nc3ccc(Br)cc32)[nH]1 | 6% | -5% | -24 | ? | -2
O=C(NCc1ccc[n+](CCCCS(=O)(=O)[O-])c1)c1ccc(OC(F)F)cc1 | · | -2% | -17 | 26% | 10
CC(C)(C)NC(=O)COC(=O)c1snc(C(=O)NC2CCCCC2)c1N | -3% | 4% | 37* | -14% | 18*
CCCn1ncc(CN2CCC(n3nccc3NC(=O)c3ccccc3Cl)CC2)c1C | 2% | -8% | -4 | ? | 8
COc1ccc(C(C(=O)NC(C)(C)C)N(Cc2ccc(C)cc2)C(=O)CCC(=O)Nc2cc(C)on2)cc1 (centres undefined) | -2% | 9.3µM* | -2 | 14% | -6
Cc1cc(C)nc(SCC(=O)c2cc3ccccc3oc2=O)n1 | -7% | 19% | -2 | -19% | 8

Source: PubChem (National Center for Advancing Translational Sciences (NCATS))
